Experimental findings from PubChem BioAssay (NCI) are described below.

Compounds without any hit were thinned out: in the full panel of roughly 83,000, 20% have a hit.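 96-well plates, one dose, 48 hours. Percent growth reported; active if below 10.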 Values without a mark were called inactive. The source made the active and inactive calls.

What all share (experiment): NCI-60 one-dose screen, 48 h (100 = growth as untreated, 0 = no growth, -100 = all killed)
Common to all, as to settings: 10 µM unless noted

For test [1], the system named is NCI-H23 lung.
Test [2] has as its system NCI-H226 lung.
The test system of test [3] is NCI-H322M lung.
Test [4] concerns HOP-62 NSCLC.
The test system of test [5] is NCI-H460 lung.
The test system of test [6] is NCI-H522 lung.
Test [7] relates to A549/ATCC NSCLC.
Test [8] has as its system 786-0 renal.
Test [9] has as its system COLO 205 colon.
Test [10] relates to DU-145 prostate.
In test [11] the test system is K-562 leukemia.
The test system of test [12] is MALME-3M melanoma.
Test [13] deals with MDA-MB-231 breast.
The test system of test [14] is RXF 393 renal.
Test [15] relates to SF-268 CNS.
For test [16], the system named is SF-295 CNS.
In test [17] the test system is SF-539 CNS.
Test [18] deals with UACC-257 melanoma.
Test [19] relates to M14 melanoma.
Test [20] deals with HCT-15 colon.

In the case of `CCn1c2c(c3ccccc31)SC1c3cccn3CCN1C2=S` (stereo not given), the growth in test [1] is 93.7%; in [2], 108%; in test [3] it was 89.8%; in test [4] it was 103%; in test [5], 98.9%; in test [6], 82.1%. Moreover, the growth was 88.5% in test [7]; 102% in test [8]; 109% in test [9]; 102% in test [10]; 105% in [11]; 112% in test [12]. Further, the growth in test [13] is 96.7%; in test [14], 151%; in [15], 96.4%; in test [16], 106%; in test [17], 97.9%; in test [18] it was 98%. The growth was 94.4% in [19] and 82.3% in [20].
`O=C(NCCc1ccccc1)C1CCC(=O)N1Cc1ccc(Br)cc1` (stereo not given): the growth in test [1] is 104%; in test [2] it was 95.1%; in test [3], 101%; in test [4], 93%; in test [5] it was 102%; in [6], 67.1%. The growth in test [7] is 79.1%; in test [8], 105%; in test [9] it was 108%; in test [10] it was 109%; in test [11] it was 107%; in [12], 96.7%. The growth in test [13] is 114%; in test [14], 106%; in [15], 106%; in test [16] it was 106%; in test [17], 96%; in test [18], 79.9%. In addition, the growth in [19] is 104%; in test [20] it was 108%.
For the compound `Cc1cc(NC(=O)Nc2cccc3ccccc23)no1`, the growth is 92.9% in [1]; 108% in [2]; 105% in test [3]; 103% in test [4]; 101% in test [5]; 91% in test [6]. Moreover, the growth was 96.9% in test [7]; 96.4% in test [8]; 154% in [9]; 118% in [10]; 92.4% in test [11]; 101% in [12]. In addition, the growth in [13] was 112%; in test [14], 99.6%; in [15] it was 108%; in [16], 103%; in test [17], 97.2%; in test [18], 105%. Also, the growth in [19] was 107%; in test [20], 95.2%.
In the case of `O=C(O)c1ccc(NC(=O)c2cccc(Nc3ccnc(C(F)(F)F)c3)c2)cc1`, the growth was 102% in test [1]; 99.8% in test [2]; 101% in test [3]; 107% in test [4]; 107% in [5]; 87% in test [6]. The growth was 106% in test [7]; 97.9% in test [8]; 112% in test [9]; 116% in [10]; 105% in test [11]; 93.5% in [12]. The growth was 110% in test [13]; 103% in test [14]; 104% in test [15]; 88.8% in [16]; 106% in [17]; 98.7% in test [18]. The growth is 95.6% in [19] and 96.5% in test [20].
With `c1csc([C@@H]2C[C@@H]3Cc4ccc5ccccc5c4N2O3)c1`, the growth in test [1] is 95.5%; in test [2] it was 108%; in [3] it was 91.2%; in [4], 112%; in [5], 109%; in [6], 87%. In addition, the growth in test [7] is 90.8%; in test [8] it was 98.2%; in test [9], 120%; in [10], 113%; in [11], 93.2%; in [12], 86.4%. In addition, the growth is 89.1% in test [13]; 104% in [14]; 108% in test [15]; 109% in test [16]; 90.5% in test [17]; 98.7% in test [18]. Besides, the figures for the growth in test [19] and in test [20] were 99.7% and 93.7%, respectively.
With `COc1ccc2c(c1)C(=O)c1c-2c(OCCCN(C)C)nc2cc(Br)ccc12`, the growth was 75.5% in test [1]; 57.2% in test [2]; 80.7% in test [3]; 68% in test [4]; 36.2% in test [5]; 61.6% in test [6]. The growth in test [7] was 24.6%; in test [8] it was 77.2%; in test [9], 64.6%; in test [10] it was 78.5%; in test [11] it was 53.1%; in test [12], 69.8%. Further, the growth was 49.9% in test [13]; 43.7% in test [14]; 69% in test [15]; 93.9% in test [16]; 67.6% in [17]; 108% in test [18]. Moreover, the values for the growth in test [19] and in test [20] were 91.8% and -31.3% (active), respectively.
As to `O=[N+]([O-])c1ccc(Oc2cccc(C(F)(F)F)c2)c([N+](=O)[O-])c1`, the growth is 27.7% in [1]; 47.6% in [2]; 90.3% in test [3]; 101% in [4]; 95.6% in test [5]; -16% (active) in [6]. For the same compound, the growth in [7] was 97.2%; in [8], 47.5%; in test [9] it was 2.36% (active); in [10] it was 95.2%; in test [11], 11.2%; in test [12] it was 52.3%. Moreover, the growth in test [13] is 19.7%; in test [14], 53.6%; in test [15] it was 32.2%; in [16], 108%; in [17], 36.9%; in test [18], 53.7%. Moreover, the growth in [19] is 9.6% (active); in test [20], 19%.
